From ChEMBL document CHEMBL1961873, “Compounds: GSK PKIS; Assays: Nanosyn kinase panel” (2012)

Tests used:
[1] = biological target: RAC-alpha serine/threonine-protein kinase (Homo sapiens) (UniProt P31749); conditions: at 0.1 µM
[2] = biological target: RAC-alpha serine/threonine-protein kinase (Homo sapiens) (UniProt P31749); conditions: at 1 µM
[3] = biological target: RAC-beta serine/threonine-protein kinase (Homo sapiens) (UniProt P31751); conditions: at 0.1 µM
[4] = biological target: RAC-beta serine/threonine-protein kinase (Homo sapiens) (UniProt P31751); conditions: at 1 µM
[5] = biological target: RAC-gamma serine/threonine-protein kinase (Homo sapiens) (UniProt Q9Y243); conditions: at 0.1 µM
Sequence of RAC-gamma serine/threonine-protein kinase (Homo sapiens) (Q9Y243 whole entry): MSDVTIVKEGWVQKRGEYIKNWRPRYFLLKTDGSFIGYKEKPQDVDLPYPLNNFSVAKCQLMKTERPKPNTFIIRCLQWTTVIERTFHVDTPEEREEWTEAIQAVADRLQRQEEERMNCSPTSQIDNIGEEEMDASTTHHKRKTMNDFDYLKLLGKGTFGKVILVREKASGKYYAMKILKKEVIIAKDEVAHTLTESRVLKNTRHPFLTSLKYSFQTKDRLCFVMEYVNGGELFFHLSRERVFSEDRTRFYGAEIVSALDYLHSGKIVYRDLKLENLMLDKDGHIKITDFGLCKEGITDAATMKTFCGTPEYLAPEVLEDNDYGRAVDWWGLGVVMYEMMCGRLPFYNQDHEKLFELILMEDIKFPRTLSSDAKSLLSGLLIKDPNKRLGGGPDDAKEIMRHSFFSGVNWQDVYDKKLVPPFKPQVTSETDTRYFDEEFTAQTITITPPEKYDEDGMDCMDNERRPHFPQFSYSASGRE

[6] = biological target: RAC-gamma serine/threonine-protein kinase (Homo sapiens) (UniProt Q9Y243); conditions: at 1 µM
[7] = biological target: G protein-coupled receptor kinase 6 (Homo sapiens) (UniProt P43250); conditions: at 0.1 µM
Sequence of G protein-coupled receptor kinase 6 (Homo sapiens) (P43250 whole entry, looked up): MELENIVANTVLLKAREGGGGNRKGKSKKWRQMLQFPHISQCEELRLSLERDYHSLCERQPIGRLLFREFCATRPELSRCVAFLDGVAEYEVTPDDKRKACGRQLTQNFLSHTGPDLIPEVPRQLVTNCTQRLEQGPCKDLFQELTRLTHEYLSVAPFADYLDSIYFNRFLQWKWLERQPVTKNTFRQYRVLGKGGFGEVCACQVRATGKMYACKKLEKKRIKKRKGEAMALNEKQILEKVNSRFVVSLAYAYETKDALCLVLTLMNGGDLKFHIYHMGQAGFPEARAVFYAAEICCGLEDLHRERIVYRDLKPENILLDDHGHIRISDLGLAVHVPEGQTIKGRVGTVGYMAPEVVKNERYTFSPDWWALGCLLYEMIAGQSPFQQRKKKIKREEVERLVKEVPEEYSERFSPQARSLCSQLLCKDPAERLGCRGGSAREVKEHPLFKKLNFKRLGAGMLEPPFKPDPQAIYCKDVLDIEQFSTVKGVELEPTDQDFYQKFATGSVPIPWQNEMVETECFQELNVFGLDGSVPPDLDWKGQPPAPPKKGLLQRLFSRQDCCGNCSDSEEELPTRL

[8] = biological target: G protein-coupled receptor kinase 6 (Homo sapiens) (UniProt P43250); conditions: at 1 µM
[9] = biological target: T1, Rhodopsin kinase GRK7 (Homo sapiens) (UniProt Q8WTQ7); conditions: at 0.1 µM
T1 sequence (whole entry): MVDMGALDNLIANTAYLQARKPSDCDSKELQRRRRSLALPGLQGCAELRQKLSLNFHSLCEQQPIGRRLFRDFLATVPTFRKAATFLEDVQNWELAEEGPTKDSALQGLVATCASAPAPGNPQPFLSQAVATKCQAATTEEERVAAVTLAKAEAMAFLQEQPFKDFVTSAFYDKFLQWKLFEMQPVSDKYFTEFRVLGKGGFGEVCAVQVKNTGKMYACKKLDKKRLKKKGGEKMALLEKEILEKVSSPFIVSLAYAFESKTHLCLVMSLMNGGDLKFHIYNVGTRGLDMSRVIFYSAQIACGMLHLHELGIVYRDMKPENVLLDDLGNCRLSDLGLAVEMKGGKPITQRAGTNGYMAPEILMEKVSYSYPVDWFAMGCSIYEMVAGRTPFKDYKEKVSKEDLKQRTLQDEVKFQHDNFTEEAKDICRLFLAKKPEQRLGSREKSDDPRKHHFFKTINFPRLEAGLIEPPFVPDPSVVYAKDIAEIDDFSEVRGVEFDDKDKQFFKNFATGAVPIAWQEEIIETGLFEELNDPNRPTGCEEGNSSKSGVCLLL

[10] = biological target: T1, Rhodopsin kinase GRK7 (Homo sapiens); conditions: at 1 µM

Sequence of RAC-beta serine/threonine-protein kinase (Homo sapiens) (P31751 whole entry): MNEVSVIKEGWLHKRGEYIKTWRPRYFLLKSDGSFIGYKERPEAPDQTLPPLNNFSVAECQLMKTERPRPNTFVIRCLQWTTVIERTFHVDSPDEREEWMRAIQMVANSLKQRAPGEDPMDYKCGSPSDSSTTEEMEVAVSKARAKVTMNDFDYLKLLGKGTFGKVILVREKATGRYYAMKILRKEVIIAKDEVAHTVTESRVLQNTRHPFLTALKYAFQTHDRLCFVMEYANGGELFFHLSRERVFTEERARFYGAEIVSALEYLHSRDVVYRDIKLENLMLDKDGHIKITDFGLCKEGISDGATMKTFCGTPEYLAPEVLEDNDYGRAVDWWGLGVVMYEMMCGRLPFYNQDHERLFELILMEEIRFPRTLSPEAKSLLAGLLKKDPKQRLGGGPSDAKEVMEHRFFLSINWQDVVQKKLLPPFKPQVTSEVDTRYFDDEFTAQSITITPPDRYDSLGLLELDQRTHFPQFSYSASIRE
Sequence of RAC-alpha serine/threonine-protein kinase (Homo sapiens) (P31749 whole entry): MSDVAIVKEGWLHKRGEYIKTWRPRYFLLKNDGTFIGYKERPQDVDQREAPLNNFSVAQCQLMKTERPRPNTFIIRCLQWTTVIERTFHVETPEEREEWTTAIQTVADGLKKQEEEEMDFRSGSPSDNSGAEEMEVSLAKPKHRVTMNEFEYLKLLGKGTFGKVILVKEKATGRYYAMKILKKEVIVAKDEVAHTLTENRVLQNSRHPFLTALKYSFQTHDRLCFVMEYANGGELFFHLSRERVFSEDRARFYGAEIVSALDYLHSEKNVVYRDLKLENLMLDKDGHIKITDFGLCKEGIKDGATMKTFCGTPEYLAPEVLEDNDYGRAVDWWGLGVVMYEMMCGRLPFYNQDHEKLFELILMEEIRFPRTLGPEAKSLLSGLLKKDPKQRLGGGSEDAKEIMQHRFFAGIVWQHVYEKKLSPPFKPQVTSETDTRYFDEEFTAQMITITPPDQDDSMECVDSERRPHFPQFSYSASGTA

Row | SMILES | inhibition [1] [%] | inhibition [2] [%] | inhibition [3] [%] | inhibition [4] [%] | inhibition [5] [%] | inhibition [6] [%] | inhibition [7] [%] | inhibition [8] [%] | inhibition [9] [%] | inhibition [10] [%]
1 | O=C1NC(=O)C(c2cccc(Cl)c2)=C1Nc1ccc(O)c(Cl)c1 | 0.39 | 1.25 | 0.32 | -0.16 | 0.98 | 0.23 | 2.15 | 1 | 0.66 | 6.41
2 | Cc1cc(O)cc(C)c1/C=C/c1cncc(-c2nn[nH]n2)c1 | -2.92 | -4.1 | -1.95 | -2.32 | -2.52 | -2.46 | 1.06 | 5.14 | 2.35 | 4.65
3 | Nc1ncnc2occ(-c3ccc(NC(=O)Nc4cccc(C(F)(F)F)c4)cc3)c12 | 1.53 | 0.96 | 1.75 | 2.15 | 0.73 | 2.7 | 2.54 | 0.47 | 8.48 | 4.95
4 | CCn1c(-c2nonc2N)nc2cncc(C(=O)N3CCNCC3)c21 | 0.91 | 2.57 | 2.91 | 2.21 | 2.05 | 5.1 | 6.32 | 9.53 | 7.48 | 9.01
5 | [O-][S+]1CCN(Cc2ccc(-c3ccc4ncnc(Nc5ccc(OCc6ccccc6)c(F)c5)c4c3)o2)CC1 | 0.83 | -0.19 | 2.53 | 0.9 | 0.99 | 1.21 | 3.78 | -2.01 | 1.86 | -0.58
6 | CCCN1CCC(Oc2cc(Nc3nc(Nc4cccc(F)c4C(N)=O)c4cc[nH]c4n3)c(OC)cc2Cl)CC1 | 0.07 | 1.83 | 1.14 | 2.04 | 1.42 | 1.06 | 1.2 | 1.87 | 3.39 | 7.39
7 | COc1ccccc1Nc1ncc(-c2ccccc2)o1 | 1.37 | 1.71 | 0.6 | 2.82 | 0.12 | 3.9 | 2.46 | 3.95 | 10.1 | 2.31
8 | NC(=O)c1cccc(Nc2nccc(Nc3cccc4[nH]ncc34)n2)c1 | -2.33 | 1.84 | -3.71 | -1.08 | -2.36 | -1.13 | -0.32 | 2.35 | -7.6 | 5.88
9 | CC1=C(C(=O)Nc2ccc3[nH]ncc3c2)C(c2ccc3ccccc3c2)CC(=O)N1 (stereo not given) | 0.52 | 0.98 | 0.74 | 1.1 | 1.23 | 3.76 | 2.91 | 13.5 | 2.64 | 4.56
10 | CN1CCC(C(=O)Nc2n[nH]c3nnc(-c4ccccc4)cc23)CC1 | 0.8 | 0.53 | 3.48 | 1.57 | 2.3 | 2.79 | 7.16 | 14.5 | 7.52 | 15.6
11 | CCn1c(-c2nonc2N)nc2c(C#CC(C)(C)O)nc(CN3CCCC3)cc21 | 8.37 | 54.9 | 10 | 55.5 | 18.8 | 78.7 | -2.28 | -0.02 | -4.34 | 3.4
12 | COc1cc2ncn(-c3cc(OCc4ccccc4Cl)c(C(N)=O)s3)c2cc1OC | -1.2 | -0.21 | -0.21 | 0.92 | 1.15 | -1.17 | 2.37 | 5.7 | -0.82 | 9.44
13 | Cc1nnc(-c2ccc(C)c(-c3ccc(C(=O)Nc4cccc(C#N)c4)cc3)c2)o1 | 0.44 | 0.29 | 0.76 | 0.57 | 1.16 | 1.22 | 2.81 | 3.91 | 2.5 | 7.22
14 | NS(=O)(=O)c1cccc(-c2ccc3c(NC(=O)C4CC4)n[nH]c3c2)c1 | -2.14 | -1.44 | -4.21 | -1.31 | -1.31 | -2.99 | 1.43 | 2.82 | -7.07 | -0.65
15 | CCn1c(-c2nonc2N)nc2cnc(Oc3cccc(NC(=O)c4ccc(OCCN5CCOCC5)cc4)c3)cc21 | 1.6 | 7.87 | 2.69 | 7.74 | 2.01 | 7.9 | 6.32 | 9.42 | 1.38 | 9.5
16 | O=C1Nc2ccc(C(=O)c3ccco3)cc2C1=Cc1cc(Cl)c(O)c(Cl)c1 | 0.57 | 1.08 | 1.49 | 0.98 | 1.75 | 0.62 | 29.7 | 79.6 | 30.6 | 54.8
17 | COc1ccc(COc2ccc(Cc3cnc(N)nc3N)cc2OC)cc1 | 0.82 | -0.15 | 0.33 | -0.17 | 0.61 | 0.93 | -3 | -5.27 | 11 | -7.03

Row | SMILES | inhibition [1] [%] | inhibition [2] [%] | inhibition [3] [%] | inhibition [4] [%] | inhibition [5] [%] | inhibition [6] [%] | inhibition [7] [%] | inhibition [8] [%] | inhibition [9] [%] | inhibition [10] [%]
18 | CC(C)=Cc1cccc2c1/C(=N/Nc1ccc(S(N)(=O)=O)cc1)C(=O)N2 | 0.31 | 0.65 | 0.76 | 0.93 | 2.87 | 0.49 | 3.06 | 8.62 | 1.04 | -0.7
19 | COc1cc2ncn(-c3cc(O[C@H](C)c4ccccc4Cl)c(C(N)=O)s3)c2cc1OC | 1.41 | 2.07 | 2.49 | 2.19 | 0.81 | 1.74 | 3.78 | 15 | 5.01 | 10.8
20 | c1cnn2ncc(-c3ccnc(Nc4ccc5c(c4)OCCO5)n3)c2c1 | 0.86 | 0.95 | 2.29 | 1.47 | 1.09 | 2.1 | 7.21 | 4.01 | 4.35 | 2.89
21 | COc1cc2c(cc1Nc1nc(N3CCc4ccccc43)c3cc[nH]c3n1)N(C(=O)CN(C)C)CC2 | 1.38 | 1.39 | 0.6 | 1.42 | 1.23 | 1.23 | 1.54 | -3.01 | -0.63 | -6.08
22 | Nc1ncnc2occ(-c3ccc(NC(=O)Nc4cc(C(F)(F)F)cc(C(F)(F)F)c4)cc3)c12 | -0.23 | 0.58 | 1.95 | 2.09 | 1.26 | 1.13 | -2.78 | -6.02 | -0.71 | -8.6
23 | Cc1ccc(C(=O)NC2CCCCC2)cc1-c1ccc(C(=O)NCC2CC2)cc1 | 0.04 | 0.76 | 1.52 | 1.72 | 2.01 | 0.64 | -0.29 | -3.25 | 2.64 | 6.92
24 | COc1cccc(-n2ncc3c(N/N=C/c4cccc(F)c4)ncnc32)c1 | -2.98 | -3.97 | -2.03 | -2.75 | -1.82 | -1.99 | 3.44 | 0.12 | 1.93 | 10.3
25 | O=C1NC(=O)C(N2CCc3ccccc32)=C1c1ccc(Cl)cc1 | 1.09 | 1.67 | 1.7 | 2.85 | 2.52 | 1.75 | 0.71 | 3.31 | 2.29 | 7.76
26 | COc1ccc(-c2coc3ncnc(N)c23)cc1 | 0.76 | 0.76 | 2.07 | 1.94 | 0.3 | 2.05 | 1.34 | 1.56 | 3.57 | 9.28
27 | CC1=C(C(=O)Nc2ccc3[nH]ncc3c2)C(c2ccc(Cl)c(Cl)c2)CC(=O)N1 (stereo not given) | -0.08 | 1.46 | 1.11 | 1.63 | 0.95 | 2.81 | 4.25 | 7.35 | -1.63 | -5.21
28 | COc1ccc2cc(-c3c(-c4ccncc4)nc(-c4ccc([S+](C)[O-])cc4)n3C)ccc2c1 (stereo not given) | 1 | 0.09 | 1.34 | 1.69 | 1.23 | 0.72 | -3.74 | -0.39 | 2.62 | 2.42
29 | CCn1c(-c2nonc2N)nc2c(N3CCCC3)nccc21 | -2.09 | -2.19 | -3.12 | -0.45 | -0.61 | 1.15 | 0.48 | 2.71 | -7.43 | 0.27
30 | Fc1cccc(COc2ccc(Nc3ncnc4sc(-c5cccs5)cc34)cc2Cl)c1 | 0.07 | -0.67 | -0.49 | 0.01 | 0.23 | 1.25 | 1.48 | 1.31 | 7.27 | -0.21
31 | CS(=O)(=O)CCNCc1ccc(-c2ccc3ncnc(Nc4ccc(OCc5ccccc5)c(Cl)c4)c3c2)o1 | -1 | -0.87 | 0.26 | 0.32 | -0.1 | -0.63 | 0.49 | 0.68 | 7.87 | -3.27
32 | COC(=O)Nc1nc2cc(Oc3cccc(NC(=O)Nc4cc(C(F)(F)F)ccc4F)c3)ccc2[nH]1 | 0.52 | 0.1 | -0.46 | -0.62 | 0.98 | 1.83 | 2.28 | 0.3 | -2.92 | 1.74
33 | O=C(Nc1n[nH]c2nc(-c3ccco3)c(Br)cc12)C1CC1 | 0.59 | 0.53 | 2.1 | 2.15 | 0.47 | 1.46 | -0.71 | -0.55 | 3.55 | 4.09
